The whole screen tested about 4,900 compounds, of which about 2,000 (41%) were called active.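 The calls were made as follows: active = thallium signal drop beyond 5 SD of the untreated control mean, on both duplicate plates; inactive = the rest.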 The set was probably picked from earlier hits. The list is a sample of the results.
Assay: nonspecific activity without KCNK9 expression – cell-based, second counter screen, non-induced KCNK9-HEK293, counter-screen for KCNK9 inhibitor project, confirmation (AID 492997);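 as to inhibition: plate controls were buffer only IC0 wells for no effect and SID17386958 at its maximal inhibitory level for full effect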
Details: non-induced KCNK9-HEK293, FluxOR thallium flux, at 10 µM; active compounds read high

SMILES | inhibition
CC(C)(C)c1ccc(CN2C(=O)CN=C(c3ccccc3)c3ccccc32)cc1 | 50% (active)
CCOC(=O)C1SC2(C(F)(F)C(F)F)CC1(O)c1c(c(OC)c3occc3c1OC)O2 (stereo unspecified) | inactive
CCCCCCCCCCCCn1ccc(=N)cc1 | 29.5% (active)
CC(C)(C)c1ccc(OC(=O)N2CCCCC2)cc1 | inactive
CCCCCCN=C(CC)c1c(O)n(CCCC)c(=O)[nH]c1=O | 32% (active)
CC(C)n1c(=O)c(C=Nc2ccc(Br)cc2)c(O)n(Cc2ccco2)c1=O | inactive

Source: PubChem BioAssay AID492997 (Johns Hopkins Ion Channel Center, 2010)
